Key:
Assay in all cases: DAPPL (digital affinity profiling via proximity ligation, sequencing); 10 mM Tris-HCl pH 7.5, 50 mM NaCl, 1 mM DTT, 4% glycerol, room temperature, 30 min; GST-TFs on glutathione beads, 16-mer random dsDNA library, 0.1% formaldehyde crosslink after washing; high values mean tight binding
[1] = molecular target: T1, FEV (Homo sapiens, UniProt Q99581 1-238); details: protein: recombinant; tags: N-terminal GST; dsDNA, one strand shown
T1 sequence: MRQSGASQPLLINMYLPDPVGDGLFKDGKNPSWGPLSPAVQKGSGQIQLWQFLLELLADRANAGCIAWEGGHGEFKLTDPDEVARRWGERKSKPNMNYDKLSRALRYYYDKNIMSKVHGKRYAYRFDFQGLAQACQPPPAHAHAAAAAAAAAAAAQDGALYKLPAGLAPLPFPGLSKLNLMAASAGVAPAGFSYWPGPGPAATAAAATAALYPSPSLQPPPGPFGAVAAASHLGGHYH
In short: (§1)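 A tag-only sample was pooled with DNA-barcoded human transcription factors that had been expressed in yeast as GST fusions and captured on glutathione beads. The pools were incubated for 30 min at room temperature with 200 nmole of a random double-stranded 16-mer DNA library in Tris/NaCl/DTT/glycerol buffer, then washed, crosslinked with 0.1% formaldehyde, proximity-ligated (BsaI/T4 ligase, 1 h, 37 °C), PCR-amplified and sequenced on an Illumina NextSeq500. Binding signal is each hexamer's read frequency for a factor divided by its frequency for the tag-only sample.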

[2] = molecular target: ETV5 (Homo sapiens, UniProt P41161 1-510); details: protein: recombinant; tags: N-terminal GST; dsDNA, one strand shown
In short: as §1

[3] = molecular target: HSF1 (Homo sapiens, UniProt Q00613 1-529); details: protein: recombinant; tags: N-terminal GST; chain copies: 3; dsDNA, one strand shown
In short: as §1

[4] = molecular target: T2, SPIC (Homo sapiens, UniProt Q8N5J4 1-248); details: protein: recombinant; tags: N-terminal GST; dsDNA, one strand shown
T2 sequence: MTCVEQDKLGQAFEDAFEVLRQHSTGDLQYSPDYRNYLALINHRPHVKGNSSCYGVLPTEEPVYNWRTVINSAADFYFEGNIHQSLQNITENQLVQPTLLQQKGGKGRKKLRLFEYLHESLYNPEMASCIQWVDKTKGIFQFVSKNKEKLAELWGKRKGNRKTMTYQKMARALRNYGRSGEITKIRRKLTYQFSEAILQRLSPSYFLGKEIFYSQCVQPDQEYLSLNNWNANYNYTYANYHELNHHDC
In short: as §1

[5] = molecular target: ELF4 (Homo sapiens, UniProt Q99607 1-663); details: protein: recombinant; tags: N-terminal GST; dsDNA, one strand shown
In short: as §1

[6] = molecular target: T3, ELK4 (Homo sapiens, UniProt P28324-2 1-405); details: protein: recombinant; tags: N-terminal GST; dsDNA, one strand shown
T3 sequence: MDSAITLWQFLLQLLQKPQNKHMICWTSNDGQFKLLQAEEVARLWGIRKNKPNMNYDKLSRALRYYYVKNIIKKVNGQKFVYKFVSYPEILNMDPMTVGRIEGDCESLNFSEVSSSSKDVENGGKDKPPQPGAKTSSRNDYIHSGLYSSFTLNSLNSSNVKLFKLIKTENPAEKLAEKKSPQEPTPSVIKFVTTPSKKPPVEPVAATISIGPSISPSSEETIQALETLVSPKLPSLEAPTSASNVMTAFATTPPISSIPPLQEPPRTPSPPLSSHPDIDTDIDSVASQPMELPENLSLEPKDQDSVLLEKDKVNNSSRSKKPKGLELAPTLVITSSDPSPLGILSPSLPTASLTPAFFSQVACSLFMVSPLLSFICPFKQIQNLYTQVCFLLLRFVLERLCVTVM
In short: as §1

[7] = molecular target: T4, ETV2 (Homo sapiens, UniProt O00321 1-342); details: protein: recombinant; tags: N-terminal GST; dsDNA, one strand shown
T4 sequence: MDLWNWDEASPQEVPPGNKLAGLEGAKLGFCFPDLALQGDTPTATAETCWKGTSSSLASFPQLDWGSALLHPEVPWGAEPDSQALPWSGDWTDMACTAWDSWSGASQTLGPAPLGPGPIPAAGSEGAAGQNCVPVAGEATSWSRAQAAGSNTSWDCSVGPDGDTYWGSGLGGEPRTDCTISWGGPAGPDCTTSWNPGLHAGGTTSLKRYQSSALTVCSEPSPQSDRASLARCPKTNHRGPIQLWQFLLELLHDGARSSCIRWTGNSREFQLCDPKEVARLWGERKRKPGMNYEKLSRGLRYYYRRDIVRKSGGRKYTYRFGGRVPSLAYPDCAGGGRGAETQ
In short: as §1

[8] = molecular target: T5, ELF3 (Homo sapiens, UniProt P78545 1-371); details: protein: recombinant; tags: N-terminal GST; dsDNA, one strand shown
T5 sequence: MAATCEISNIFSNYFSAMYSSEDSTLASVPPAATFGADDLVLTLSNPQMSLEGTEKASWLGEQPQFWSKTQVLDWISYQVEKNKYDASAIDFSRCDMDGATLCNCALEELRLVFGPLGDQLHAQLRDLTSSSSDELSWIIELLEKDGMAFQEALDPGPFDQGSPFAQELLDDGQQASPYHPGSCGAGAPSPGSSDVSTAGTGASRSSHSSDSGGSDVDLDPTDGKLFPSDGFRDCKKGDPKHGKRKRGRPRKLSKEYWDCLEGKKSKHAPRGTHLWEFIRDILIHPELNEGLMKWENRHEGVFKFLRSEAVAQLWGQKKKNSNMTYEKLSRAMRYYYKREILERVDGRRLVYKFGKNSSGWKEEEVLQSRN
In short: as §1

[9] = molecular target: CRX (Homo sapiens, UniProt O43186 1-299); details: protein: recombinant; tags: N-terminal GST; dsDNA, one strand shown
In short: as §1

[10] = molecular target: ETV1 (Homo sapiens, UniProt P50549 1-477); details: protein: recombinant; tags: N-terminal GST; dsDNA, one strand shown
In short: as §1

[11] = molecular target: T6, ERF (Homo sapiens, UniProt P50548 1-548); details: protein: recombinant; tags: N-terminal GST; dsDNA, one strand shown
T6 sequence: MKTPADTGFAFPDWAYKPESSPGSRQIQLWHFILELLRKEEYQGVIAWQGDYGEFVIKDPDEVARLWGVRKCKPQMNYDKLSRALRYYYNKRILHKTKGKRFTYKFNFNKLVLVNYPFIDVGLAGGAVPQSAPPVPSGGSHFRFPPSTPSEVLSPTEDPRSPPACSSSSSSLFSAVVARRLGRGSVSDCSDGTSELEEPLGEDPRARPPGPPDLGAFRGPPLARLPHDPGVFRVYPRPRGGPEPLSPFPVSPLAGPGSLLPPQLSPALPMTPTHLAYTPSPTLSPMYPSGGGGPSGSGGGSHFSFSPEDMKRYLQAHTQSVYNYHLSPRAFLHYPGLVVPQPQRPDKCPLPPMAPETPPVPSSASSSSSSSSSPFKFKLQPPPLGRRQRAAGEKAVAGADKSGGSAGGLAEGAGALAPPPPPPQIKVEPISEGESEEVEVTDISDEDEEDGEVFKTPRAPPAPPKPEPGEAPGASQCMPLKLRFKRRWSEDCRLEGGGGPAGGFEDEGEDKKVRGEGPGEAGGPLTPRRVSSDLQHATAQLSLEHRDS
In short: as §1

[12] = molecular target: T7, ETV3L (Homo sapiens, UniProt Q6ZN32 1-361); details: protein: recombinant; tags: N-terminal GST; dsDNA, one strand shown
T7 sequence: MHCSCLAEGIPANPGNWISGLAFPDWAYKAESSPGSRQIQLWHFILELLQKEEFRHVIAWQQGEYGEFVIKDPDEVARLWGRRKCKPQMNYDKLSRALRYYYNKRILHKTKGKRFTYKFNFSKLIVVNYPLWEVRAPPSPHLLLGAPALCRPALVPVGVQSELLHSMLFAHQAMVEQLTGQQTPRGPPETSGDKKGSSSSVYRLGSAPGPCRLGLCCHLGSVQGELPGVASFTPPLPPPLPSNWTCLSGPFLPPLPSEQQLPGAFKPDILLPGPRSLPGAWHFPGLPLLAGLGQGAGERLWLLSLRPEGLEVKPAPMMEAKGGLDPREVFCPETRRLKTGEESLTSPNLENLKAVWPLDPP
In short: as §1

[13] = molecular target: T8, ETS2 (Homo sapiens, UniProt P15036 1-469); details: protein: recombinant; tags: N-terminal GST; dsDNA, one strand shown
T8 sequence: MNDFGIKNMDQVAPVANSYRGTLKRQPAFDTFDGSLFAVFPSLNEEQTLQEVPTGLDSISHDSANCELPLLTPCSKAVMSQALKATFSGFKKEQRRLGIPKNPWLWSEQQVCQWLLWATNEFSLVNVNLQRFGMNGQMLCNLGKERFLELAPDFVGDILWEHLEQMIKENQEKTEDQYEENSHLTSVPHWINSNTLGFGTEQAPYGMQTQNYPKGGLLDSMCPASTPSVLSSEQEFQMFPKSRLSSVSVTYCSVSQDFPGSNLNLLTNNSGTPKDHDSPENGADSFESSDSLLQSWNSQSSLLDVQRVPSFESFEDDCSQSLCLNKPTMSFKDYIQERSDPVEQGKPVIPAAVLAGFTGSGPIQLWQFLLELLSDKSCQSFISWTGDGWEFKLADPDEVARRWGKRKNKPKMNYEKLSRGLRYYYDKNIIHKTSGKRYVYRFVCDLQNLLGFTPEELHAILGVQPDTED
In short: as §1

[14] = molecular target: T9, SPDEF (Homo sapiens, UniProt O95238 1-335); details: protein: recombinant; tags: N-terminal GST; dsDNA, one strand shown
T9 sequence: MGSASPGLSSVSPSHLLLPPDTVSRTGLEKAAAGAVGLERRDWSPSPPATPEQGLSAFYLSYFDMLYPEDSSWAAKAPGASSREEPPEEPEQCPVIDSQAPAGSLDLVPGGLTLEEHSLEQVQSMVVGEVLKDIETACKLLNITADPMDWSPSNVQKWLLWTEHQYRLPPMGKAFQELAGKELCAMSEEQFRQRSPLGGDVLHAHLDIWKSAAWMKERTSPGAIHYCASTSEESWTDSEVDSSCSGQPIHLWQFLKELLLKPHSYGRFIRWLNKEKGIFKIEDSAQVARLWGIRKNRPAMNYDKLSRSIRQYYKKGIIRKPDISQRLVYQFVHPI
In short: as §1

[15] = molecular target: T10, ETV7 (Homo sapiens, UniProt Q9Y603 1-341); details: protein: recombinant; tags: N-terminal GST; dsDNA, one strand shown
T10 sequence: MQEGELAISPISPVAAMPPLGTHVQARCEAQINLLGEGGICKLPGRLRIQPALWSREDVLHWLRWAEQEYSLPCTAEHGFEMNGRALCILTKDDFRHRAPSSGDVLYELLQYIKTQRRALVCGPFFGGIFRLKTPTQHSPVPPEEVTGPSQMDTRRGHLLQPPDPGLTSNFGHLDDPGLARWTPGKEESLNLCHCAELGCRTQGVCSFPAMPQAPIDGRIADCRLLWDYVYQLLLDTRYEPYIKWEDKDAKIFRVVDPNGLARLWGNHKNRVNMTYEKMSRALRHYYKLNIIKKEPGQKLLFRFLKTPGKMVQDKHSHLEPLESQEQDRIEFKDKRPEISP
In short: as §1

[16] = molecular target: T11, ELF5 (Homo sapiens, UniProt Q9UKW6-2 1-255); details: protein: recombinant; tags: N-terminal GST; dsDNA, one strand shown
T11 sequence: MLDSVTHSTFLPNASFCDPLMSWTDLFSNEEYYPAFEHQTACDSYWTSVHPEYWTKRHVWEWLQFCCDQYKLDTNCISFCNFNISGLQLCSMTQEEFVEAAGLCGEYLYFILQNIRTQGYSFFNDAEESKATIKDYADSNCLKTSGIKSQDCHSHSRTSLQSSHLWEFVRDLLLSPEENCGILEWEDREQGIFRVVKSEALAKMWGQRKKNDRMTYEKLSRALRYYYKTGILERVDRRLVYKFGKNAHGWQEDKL
In short: as §1

[17] = molecular target: T12, ETV3 (Homo sapiens, UniProt P41162-2 1-143); details: protein: recombinant; tags: N-terminal GST; dsDNA, one strand shown
T12 sequence: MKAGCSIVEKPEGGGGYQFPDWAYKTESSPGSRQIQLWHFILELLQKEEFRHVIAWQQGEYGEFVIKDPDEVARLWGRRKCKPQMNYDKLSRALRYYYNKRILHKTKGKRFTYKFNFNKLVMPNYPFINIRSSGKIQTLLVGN
In short: as §1

[18] = molecular target: ETV6 (Homo sapiens, UniProt P41212 1-452); details: protein: recombinant; tags: N-terminal GST; dsDNA, one strand shown
In short: as §1

Chain of ELF4 (Q99607 whole entry): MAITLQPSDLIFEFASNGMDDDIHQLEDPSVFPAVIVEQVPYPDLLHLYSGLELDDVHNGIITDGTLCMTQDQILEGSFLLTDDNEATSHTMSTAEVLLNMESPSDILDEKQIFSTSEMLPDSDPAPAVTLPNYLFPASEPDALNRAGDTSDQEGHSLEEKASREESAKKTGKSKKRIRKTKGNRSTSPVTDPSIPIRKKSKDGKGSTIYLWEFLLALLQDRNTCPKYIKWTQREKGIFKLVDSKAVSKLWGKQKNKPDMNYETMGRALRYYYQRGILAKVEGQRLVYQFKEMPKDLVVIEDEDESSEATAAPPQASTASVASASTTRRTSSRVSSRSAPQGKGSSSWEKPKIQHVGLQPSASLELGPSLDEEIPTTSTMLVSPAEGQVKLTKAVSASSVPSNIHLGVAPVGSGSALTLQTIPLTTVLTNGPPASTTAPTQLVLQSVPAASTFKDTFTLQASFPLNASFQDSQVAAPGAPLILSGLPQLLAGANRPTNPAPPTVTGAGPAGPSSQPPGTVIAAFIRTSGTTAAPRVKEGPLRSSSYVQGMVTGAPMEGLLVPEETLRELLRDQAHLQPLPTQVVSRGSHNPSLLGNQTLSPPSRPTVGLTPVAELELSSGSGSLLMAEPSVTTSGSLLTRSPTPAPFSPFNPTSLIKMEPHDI
Chain of ETV5 (P41161 whole entry): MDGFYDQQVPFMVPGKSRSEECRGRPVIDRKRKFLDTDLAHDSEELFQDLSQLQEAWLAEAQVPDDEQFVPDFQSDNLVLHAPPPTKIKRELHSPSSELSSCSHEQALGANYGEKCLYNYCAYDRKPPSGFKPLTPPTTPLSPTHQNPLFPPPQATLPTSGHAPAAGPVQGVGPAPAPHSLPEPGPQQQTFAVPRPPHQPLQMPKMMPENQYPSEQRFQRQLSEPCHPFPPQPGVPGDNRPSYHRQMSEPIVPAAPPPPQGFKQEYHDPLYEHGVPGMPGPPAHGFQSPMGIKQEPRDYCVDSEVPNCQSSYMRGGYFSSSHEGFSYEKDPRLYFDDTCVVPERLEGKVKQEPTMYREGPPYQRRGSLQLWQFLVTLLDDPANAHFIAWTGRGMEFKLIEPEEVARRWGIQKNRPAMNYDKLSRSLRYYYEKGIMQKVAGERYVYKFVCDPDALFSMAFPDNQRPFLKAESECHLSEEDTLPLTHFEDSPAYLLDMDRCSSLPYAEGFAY
Chain of HSF1 (Q00613 whole entry): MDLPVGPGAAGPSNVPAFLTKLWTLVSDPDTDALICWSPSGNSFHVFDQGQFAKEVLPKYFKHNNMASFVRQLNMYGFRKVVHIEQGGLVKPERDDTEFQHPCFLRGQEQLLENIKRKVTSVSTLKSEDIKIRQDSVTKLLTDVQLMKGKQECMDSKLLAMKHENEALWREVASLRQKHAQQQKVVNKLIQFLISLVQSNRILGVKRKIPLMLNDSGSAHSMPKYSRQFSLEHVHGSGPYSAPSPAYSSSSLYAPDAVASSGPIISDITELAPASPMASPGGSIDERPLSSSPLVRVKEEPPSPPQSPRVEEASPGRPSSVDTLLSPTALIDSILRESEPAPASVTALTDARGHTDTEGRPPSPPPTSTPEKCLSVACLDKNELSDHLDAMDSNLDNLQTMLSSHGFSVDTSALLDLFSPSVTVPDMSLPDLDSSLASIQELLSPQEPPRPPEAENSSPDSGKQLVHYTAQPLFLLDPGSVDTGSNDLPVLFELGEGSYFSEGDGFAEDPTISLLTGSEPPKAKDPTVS
Chain of ETV1 (P50549 whole entry): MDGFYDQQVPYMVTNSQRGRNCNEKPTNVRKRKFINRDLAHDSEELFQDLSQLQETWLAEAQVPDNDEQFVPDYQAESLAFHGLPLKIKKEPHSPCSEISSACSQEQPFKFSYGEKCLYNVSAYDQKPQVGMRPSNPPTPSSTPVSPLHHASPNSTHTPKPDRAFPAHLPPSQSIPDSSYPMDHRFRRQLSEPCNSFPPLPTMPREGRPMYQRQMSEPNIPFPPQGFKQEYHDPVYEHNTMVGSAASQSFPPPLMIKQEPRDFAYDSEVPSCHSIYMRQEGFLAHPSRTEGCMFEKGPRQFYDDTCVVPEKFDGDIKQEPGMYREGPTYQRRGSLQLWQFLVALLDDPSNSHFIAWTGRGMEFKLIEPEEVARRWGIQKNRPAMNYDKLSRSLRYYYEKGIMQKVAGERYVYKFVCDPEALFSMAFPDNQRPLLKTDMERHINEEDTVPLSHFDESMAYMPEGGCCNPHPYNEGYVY
Chain of CRX (O43186 whole entry): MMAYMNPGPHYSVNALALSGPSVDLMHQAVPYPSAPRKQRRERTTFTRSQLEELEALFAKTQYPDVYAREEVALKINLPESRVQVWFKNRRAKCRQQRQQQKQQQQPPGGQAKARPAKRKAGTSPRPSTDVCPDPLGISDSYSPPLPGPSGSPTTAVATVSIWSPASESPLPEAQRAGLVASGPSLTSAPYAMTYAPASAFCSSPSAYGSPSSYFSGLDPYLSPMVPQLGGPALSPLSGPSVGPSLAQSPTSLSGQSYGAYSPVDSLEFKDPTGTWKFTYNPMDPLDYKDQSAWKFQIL
Chain of ETV6 (P41212 whole entry): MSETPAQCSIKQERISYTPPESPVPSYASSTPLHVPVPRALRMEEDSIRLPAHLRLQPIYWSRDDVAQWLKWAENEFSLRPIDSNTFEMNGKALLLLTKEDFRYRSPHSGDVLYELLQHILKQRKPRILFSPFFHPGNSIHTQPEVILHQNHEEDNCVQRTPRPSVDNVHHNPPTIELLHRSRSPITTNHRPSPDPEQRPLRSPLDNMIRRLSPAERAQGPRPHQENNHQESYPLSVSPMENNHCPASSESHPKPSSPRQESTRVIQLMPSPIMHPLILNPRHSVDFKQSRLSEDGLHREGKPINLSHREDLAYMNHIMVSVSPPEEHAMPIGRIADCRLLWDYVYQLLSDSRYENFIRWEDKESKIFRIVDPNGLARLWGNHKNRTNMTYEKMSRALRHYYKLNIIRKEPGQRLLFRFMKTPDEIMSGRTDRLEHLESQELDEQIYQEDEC

Sequence: TGCCTT
- binding signal [1]: 1.3 fold enrichment (6-mer frequency, TF over GST control)
- binding signal [2]: 1.36 fold enrichment (6-mer frequency, TF over GST control)
- binding signal [3]: 1.27 fold enrichment (6-mer frequency, TF over GST control)
- binding signal [4]: 1.55 fold enrichment (6-mer frequency, TF over GST control)
- binding signal [5]: 1.27 fold enrichment (6-mer frequency, TF over GST control)
- binding signal [6]: 1.43 fold enrichment (6-mer frequency, TF over GST control)
- binding signal [7]: 1.2 fold enrichment (6-mer frequency, TF over GST control)
- binding signal [8]: 1.45 fold enrichment (6-mer frequency, TF over GST control)
- binding signal [9]: 1.33 fold enrichment (6-mer frequency, TF over GST control)
- binding signal [10]: 1.34 fold enrichment (6-mer frequency, TF over GST control)
- binding signal [11]: 1.24 fold enrichment (6-mer frequency, TF over GST control)
- binding signal [12]: 1.52 fold enrichment (6-mer frequency, TF over GST control)
- binding signal [13]: 1.38 fold enrichment (6-mer frequency, TF over GST control)
- binding signal [14]: 1.32 fold enrichment (6-mer frequency, TF over GST control)
- binding signal [15]: 1.28 fold enrichment (6-mer frequency, TF over GST control)
- binding signal [16]: 1.39 fold enrichment (6-mer frequency, TF over GST control)
- binding signal [17]: 1.31 fold enrichment (6-mer frequency, TF over GST control)
- binding signal [18]: 1.23 fold enrichment (6-mer frequency, TF over GST control)

— PMC7862700, “An all-to-all approach to the identification of sequence-specific readers for epigenetic DNA modifications on cytosine”
